# Bioassay records from PubChem BioAssay.
# This is a sample that favours compounds with a hit; in the whole collection about 4.1% have one here.
# DAX1 inh-1 = DAX1 (NR0B1) inhibitors, primary screen, cell-based, HEK293, Gal4-DAX1, luciferase luminescence. Nuclear receptor subfamily 0 group B member 1 (Homo sapiens), P51843. HEK293 Gal4-DAX1 luciferase reporter. inhibition, % at 6.75 µM. 340,000 compounds, 0.99% hits;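 active = inhibition above the mean over all tested compounds plus 3 SD, cut at about 4.2% in these data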;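 note: 0% = DAX1-transfected cells with DMSO and 100% = empty-vector control cells with DMSO; inhibition shows as a rise in luminescence from relieved DAX1 repression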
# ssDAF-12 act = S. stercoralis DAF-12 nuclear receptor activators, primary screen, cell-based, luminescence, HEK293, GRIP1 co-expression, lit1-tk-luc | Nuclear hormone receptor DAF-12 (Strongyloides stercoralis) | HEK293 ssDAF-12/GRIP1 lit1-tk-luc reporter; % of 3 µM dafachronic acid response | activation, % at 6.8 µM | 370,000 compounds, 1% hits | AID 652126, 2013;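 active = activation above the mean over all tested compounds plus 3 SD, cut at about 0.9% in these data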;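 note: 0% = DMSO-only wells and 100% = 3 µM delta7-dafachronic acid wells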
# hgDAF12 agonist = H. glycines DAF-12 receptor agonists, primary screen, cell-based, luminescence, HEK293, GAL4 fusion, UAS-luciferase. AID 687014, 2013. activation, % at 6.8 µM. 370,000 compounds, 1.8% hits. HEK293 GAL4-hgDAF12 UAS-luciferase reporter, agonist luminescence; normalized to butyrate control. Nuclear hormone receptor DAF-12 (Heterodera glycines), GAL4 fusion;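 active = activation above a cutoff set at the mean of all screened compounds plus 3 SD, cut at about 10% in these data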;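 note: 0% = DMSO wells and 100% = sodium butyrate wells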
# PolyA inhibitor = polyadenylation inhibitors in yeast reporter cells, primary screen, luminescence, S. cerevisiae. AID 1875, 2009. S. cerevisiae SKY197-pL101 polyadenylation reporter, beta-gal luminescence; efflux-impaired pdr1/pdr3 knockout yeast; score 100 = 6 SD above DMSO. activity score, % at 12 µM. 300,000 compounds, 0.02% hits;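 active = lowest replicate activity score at least 50, where 100 means six control SD above control mean; inconclusive = lowest score under 50 but half or more replicates reach 50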;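 note: yeast exposed to compound for 9 h at 30 °C; higher score means more reporter readthrough which indicates perturbed polyadenylation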
# hcDAF12 agonist = H. contortus DAF-12 nuclear receptor activators, primary screen, cell-based, luminescence, HEK293, lit1-tk-luc reporter | HEK293 hcDAF-12 lit1-tk-luc reporter; 0% DMSO, 100% Δ7-dafachronic acid | activation, % at 6.8 µM | 370,000 compounds, 1.4% hits;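 active = activation above the mean of all tested compounds plus 3 SD, cut at about 5.5% in these data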;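 note: 100% = response to 3 µM Δ7-dafachronic acid high control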
# DAX1 inh-2 = DAX1 (NR0B1) inhibitors on StAR promoter, primary screen, cell-based, luminescence, SF-1 (NR5A1), full-length DAX-1; 370,000 compounds, 1.1% hits; HEK293T StAR-luciferase reporter, SF-1/DAX-1 repression relief; inhibition, % at 6.8 µM;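 active = inhibition above the mean over all tested compounds plus 3 SD, cut at about 3.6% in these data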;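 note: 0% = DAX-1 cells with DMSO and 100% = cells lacking DAX-1 with DMSO; higher inhibition means more luminescence from relief of DAX-1 repression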
# DAX1 conf = DAX1 (NR0B1) inhibitors relieving SF-1 repression, confirmation, cell-based, luminescence, HEK293T, full-length DAX-1, SF-1 activated StAR promoter; 2,400 compounds, 87% hits; inhibition, % at 6.8 µM; HEK293T StAR-promoter luciferase reporter, SF-1/DAX-1 repression; shares compounds with DAX1 inh-2;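 active = inhibition above the average of every tested compound plus 3 SD, cut at about 3.8% in these data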;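 note: 0% = DAX-1 cells with DMSO and 100% = no DAX-1 control cells with DMSO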
# Target sequence (P51843 whole entry, looked up): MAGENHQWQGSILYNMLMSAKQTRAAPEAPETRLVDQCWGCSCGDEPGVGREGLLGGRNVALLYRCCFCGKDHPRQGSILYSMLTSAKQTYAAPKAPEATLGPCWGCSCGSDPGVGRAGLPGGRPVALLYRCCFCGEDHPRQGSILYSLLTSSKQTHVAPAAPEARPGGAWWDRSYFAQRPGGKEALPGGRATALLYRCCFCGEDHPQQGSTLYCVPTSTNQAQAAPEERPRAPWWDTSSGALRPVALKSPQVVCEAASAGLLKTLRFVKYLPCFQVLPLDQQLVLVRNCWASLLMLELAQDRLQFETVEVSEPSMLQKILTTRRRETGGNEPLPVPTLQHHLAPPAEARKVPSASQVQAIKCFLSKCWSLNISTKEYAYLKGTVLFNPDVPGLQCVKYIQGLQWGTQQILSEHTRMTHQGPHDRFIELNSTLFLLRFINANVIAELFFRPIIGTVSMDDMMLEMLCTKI
# SF1 AF2mut Luc = StAR reporter signal changes without DAX1, counter-screen for DAX1 inhibitor project, cell-based, luminescence, AF-2 mutant SF-1, transactivation; shares compounds with DAX1 inh-2; HEK293 StAR-luciferase, SF-1 AF2 mutant; inhibition, % at 6.8 µM; 2,400 compounds, 78% hits; AID 652136, 2013;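 active = inhibition above the mean of all tested compounds plus 3 SD, cut at about 3% in these data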;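 note: 0% = DAX-1 transfected cells with DMSO and 100% = cells without DAX-1 with DMSO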
# Starred values were filed as active, the others as inactive; ? = inconclusive; . = no result shown.
SMILES,DAX1 inh-1,ssDAF-12 act,hgDAF12 agonist,PolyA inhibitor,hcDAF12 agonist,DAX1 inh-2,DAX1 conf,SF1 AF2mut Luc
S=c1[nH]nc(-c2ccc3ccccc3n2)n1-c1ccccc1Cl,-1,0,-1,-13,1,0,.,.
C#CCNC(=O)C[C@H]1C[C@@]2(C(=O)OC)C(=C[C@H](C(C)C)O[C@@H]2C2CC2)N(CCC2=CCCCC2)C1=O,.,-1,-4,.,-1,-1,.,.
N/C(=N\OC(=O)c1cccs1)c1cccnc1,3,-1,3,14,3,1,.,.
Cc1ccc(NC(=S)NNC(=O)CSc2nc3sc4c(c3c(=O)n2-c2ccccc2)CCCC4)cc1,.,-1,0,.,1,1,.,.
O=C(NCCOc1ccc(Cl)cc1)c1ccc2c(c1)OCCO2,1,-1,6,.,2,5.8*,7.5*,5.4*
COc1cccc(/C=C2/Sc3ccc(C(=O)NCCN4CCCC4)cc3NC2=O)c1,0,-1,3,5,0,10*,4.6*,3.2*
COc1ccc(-n2c(SCC(=O)Nc3ccc4cn[nH]c4c3)nnc2-c2ccccc2)cc1,.,-2,3,.,-2,-2,.,.
Cc1sc(=NC(=O)c2ccco2)n(C)c1-c1ccccc1,-1,0,10,-9,3,5.5*,14*,6.3*
O=C(CSc1nc2ccccc2nc1N1CCOCC1)N1CCN(c2cccc(C(F)(F)F)c2)CC1,.,-2,9,.,-5,-2,.,.
C#CCN1C(=O)[C@]2(OCCC=C[C@H]2C)c2cc(OC)ccc21,.,0,5,.,-3,-1,.,.
Cc1cc(Cl)ccc1OCc1cn2cccnc2n1,1,-1,11*,-1,2,8.0*,8.3*,4.0*
CC(C)[C@H](NC(=O)c1ccc(Cl)c(Cl)c1)C(=O)N1CCC[C@H]1C(=O)NCCc1ccccc1Cl,.,-1,-1,.,-2,1,.,.
CN(C)CCN1CCN(C2CN(C3CCCC3)S(=O)(=O)C2)CC1 (stereo not given),.,-1,5,.,0,0,.,.
CC(C)c1cc(C(=O)NCc2ccco2)no1,0,-1,6,-2,0,2,.,.
C#CCNC(=O)C[C@@H]1C(=O)N(CCc2ccc(Cl)cc2)C2=CCCCC[C@]21C(=O)OC,.,0,2,.,-3,-1,.,.
Cc1ccc(NC(=O)CC(NC(=O)c2ccccc2Cl)c2ccccc2)nc1 (stereo not given),0,-1,-2,.,-1,0,.,.
Cc1ccc(-c2cc(-c3nnc(SCC(=O)N4c5ccccc5Sc5ccccc54)n3N)[nH]n2)cc1,.,-1,0,.,-3,-2,.,.
O=C(Nc1ncccc1O)c1ccc(NS(=O)(=O)c2ccc3[nH]c(=O)[nH]c3c2)cc1,2,0,5,.,-1,15*,19*,15*
O=C(Nc1ccccc1)C(=O)Nc1ccc2c(c1)N(C(=O)C1CC1)CCC2,2,0,11*,10,3,6.0*,4.1*,0
COc1cccc(N=CNc2cccc(OC)c2)c1,1,0,9,.,2,4.7*,5.4*,3.4*
CCCCCCN1C[C@@H](O)[C@H](n2cc(COC(=O)c3ccccc3)nn2)C[C@@H]1c1ccccc1,1,-1,-2,.,-2,4.6*,-1,-1
C[N+](C)(C)CC(=O)N1CCN(c2ccc3ccccc3n2)CC1,0,-1,-1,13,0,1,.,.
